The full list was thinned out, with hits kept by preference.
Shiga inhibitor – A qHTS for Small Molecule Inhibitors of Shiga Toxin; Vero cells, Shiga toxin protein synthesis inhibition reporter; inhibition, % at 38.7 µM; 290,000 tested, 9.2% active; AID 2315, 2010; in the data active means inhibition mostly above about 28%, no sharp cut-off; inactive means mostly below about 43%; further: 0% is about no effect
AMA1-RON2 inh – qHTS for Inhibitors of AMA1-RON; Towards Development of Antimalarial Drug Lead: Primary Screen. AlphaScreen AMA1-biotinylated RON2 peptide binding. Potency, µM (highest dose often 58.2 µM), inactives show at the highest dose activity change, negative = inhibition, actives largely listed as inhibitors. Plasmodium falciparum AMA1 (3D7) - RON2 peptide interaction. 360,000 tested, 0.2% active. AID 720542, 2013; active means well fitted inhibition curve with a large enough effect; inconclusive means small, poorly fitted or top-dose-only effect; inactive means no such curve, though single readings can be large or run the other way;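 further: potency means the concentration at half of the fitted maximal effect; 0% = vehicle wells and -100% = peptide control; nearly all actives have a fitted effect of over 45% in size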
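AMA1 (3D7) with his tag at 25 nM final met compounds first, then biotinylated RON2 peptide at 25 nM; detection used donor plus acceptor beads, 10 µg/mL apiece, read by AlphaScreen after 30 min at room temperature.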
MARV entry inh – qHTS for inhibitors of binding or entry into cells for Marburg Virus; 300,000 tested, 1.8% active; Potency, µM (top dose mostly 37.8 µM), inactives show at the top dose activity change, negative = inhibition, hits mostly inhibitors; Marburg virus pseudotyped entry inhibition, cell reporter; calls by dose curve; tested in HEK293 cells; further: potency means the concentration at half of the fitted maximal effect; on the % scale 0 is the no-effect control and ±100 the full control effect
Lassa entry inh – qHTS for Inhibitors of binding or entry into cells for Lassa Virus; Lassa virus pseudotype entry inhibition, cell reporter; AID 540256, 2011; 300,000 tested, 1.2% active; Potency, µM (doses to about 37.9 µM), for the others: top-dose activity change, negative = inhibition, most hits filed as inhibitors; calls by dose curve; tested in HEK293 cells; further: potency means the concentration at half of the fitted maximal effect; on the % scale 0 is the no-effect control and ±100 the full control effect; nearly all actives have a fitted effect of over 50% in size
CHX counter – Cycloheximide Counterscreen for Small Molecule Inhibitors of Shiga Toxin; cell reporter, cycloheximide protein synthesis inhibition counterscreen; max response, %; 300,000 tested, 12% active; AID 2314, 2010; in the data active means max response mostly above about 13%, no sharp cut-off; inactive means mostly below about 14%; further: read at 38.3 µM for the half of the compounds with a filed dose; 0% is about no effect
The depositor's hits bear a star; ? = inconclusive; . = no result shown; + = active, no number; [ ] = another dose, or the depositor's remark.

SMILES	Shiga inhibitor	AMA1-RON2 inh	MARV entry inh	Lassa entry inh	CHX counter
Cc1cccc(C2c3[nH]c4ccccc4c3CCN2C(=O)c2nn(C)c(=O)c3ccccc23)n1 (stereo not drawn)	-3.8	-23.6%	?	11.2µM*	-1.5
Cc1cccc(N=Nc2c(N)n[nH]c2N)c1	35.7	32.9%	.	.	16.5*
COc1ccc(C2CC(=O)C(C=NCC(C)C)=C(O)C2)cc1 (stereo not drawn)	-4.1	-0.4%	.	.	-1.6
O=C(CSc1c[nH]c2ccccc12)N1CCCc2ccccc21	-1.7	0.0%	.	.	-1.7
Cc1c(NC(=O)/C(C#N)=C/c2ccc(-c3cc(Cl)ccc3Cl)o2)c(=O)n(-c2ccccc2)n1C	-18.2	-10.9%	5.1%	16.7%	-1.2
CN(C)/C=C/C(=O)c1cnc(-c2ccccc2Cl)s1	87.1*	-11.5%	.	.	45.3*
C[C@@H]1CCCCO[C@H](CN(C)Cc2ccccc2)[C@@H](C)CN([C@H](C)CO)C(=O)c2cc(NC(=O)c3ccccc3)ccc2O1	.	-1.9%	.	.	.
Cn1cccc1CC(=O)N/N=C\c1cccs1	15.5	0.0%	5.2%	8.8%	9.2
Cc1ccc(Cn2c(CNC(=O)Cc3cccc([N+](=O)[O-])c3)nc3cccnc32)cc1	.	.	.	-6.3%[46.1 µM]	.
CCN(C(=O)c1ccccc1F)c1nc(-c2ccc(OC)cc2)cs1	50.5*	-6.9%	.	.	43.9*
CN(C)c1ccc(/C=N/NC(=S)NCc2ccco2)cc1	23.4*	54.4%	?	2.06µM*	16.1
O=C(COC(=O)c1ccccc1)NCC1CCCO1 (stereo not drawn)	45.7*	-2.2%	8.5%	7.9%	24.3*
O=c1cc(N=Nc2ccc(Cl)cc2)[nH]c(=O)[nH]1	-10.6	0.8%	5.3%[46.1 µM]	?	-1.5
O=c1[nH]cnc2c1c(-c1ccccc1)cn2-c1ccccc1	20.6	-14.4%	.	.	2.3
O=C(CCCO)N/N=C/c1ccccc1[N+](=O)[O-]	38.8*	3.7%	?	22.4%	0.8
COc1cc(Cl)ccc1OCc1cc(C(=O)NCC(C)(C)N2CCOCC2)no1	49.8*	7.7%	.	.	42.6*
CN(C)/C=C(\C#N)C(=O)Nc1ccc(F)c(Cl)c1	52.2*	1.7%	.	.	24.0*
Cc1cc(NC(=O)c2ccc3c(c2)OCO3)no1	106.1*	-20.5%	?	?	28.8*
O=C(CCNS(=O)(=O)c1ccc(Br)cc1)N1CCN(c2ccccc2O)CC1	.	-11.1%	-0.5%[46.1 µM]	-24.3%	.
Cc1ccc2c(c1)COc1c3ccc(C(=O)N[C@@H](C)CO)cc3nn1-2	52.9*	-7.0%	.	.	42.1*
CCN(CC)c1ccc(C(=O)Nc2ccc3nc(N(CC)CC)cc(C)c3c2)cc1	.	.	11.2µM*	?	.
O=C(CCSCCC(=O)Nc1c(F)c(F)c(F)c(F)c1F)Nc1c(F)c(F)c(F)c(F)c1F	9.2	-2.5%	.	.	10.5
Cc1ccc(/C=N/NC(=O)c2cc(C3CC3)nc3ccccc23)o1	-4.1	58.8%	?	?	-0.6
CCOc1cc(/C=C(\C#N)C(N)=O)cc(CSc2ccccc2)c1O	18.7	.	.	.	-1.4
Nc1ccccc1N=c1ssnc1Cl	55.1*	60.7%	28.3%[46.1 µM]	11.2%[46.1 µM]	18.8
SMILES	Shiga inhibitor	AMA1-RON2 inh	MARV entry inh	Lassa entry inh	CHX counter
Cc1ccc(C)c(Nc2nnc(-n3nc(C)cc3C)c3ccccc23)c1	.	.	4.7%[46.1 µM]	-7.2%[46.1 µM]	.
O=C(Nc1ccc(C(=O)NCc2ccccc2)cc1)C1=CSCCO1	38.2*	-4.2%	.	.	28.2*
C=CCNC(=O)Nc1ccc(F)c(Cl)c1	19.0	3.0%	.	.	2.7
CS(=O)(=O)CCC(C(=O)Nc1ccc2c(c1)OCO2)N1Cc2ccccc2C1=O (stereo not drawn)	23.1	14.9%	.	.	20.1*
C[C@H](NC(=O)c1cc2c(cn1)[nH]c1ccccc12)C(=O)O	-14.9	82.7%	0.5%[46.1 µM]	16.5%[46.1 µM]	-3.3
CCc1ccccc1N(CC)C(=O)CCc1nc(-c2ccc(C)cc2)no1	14.9	1.2%	?	10µM*	5.3
CC(=O)OC[C@H]1O[C@H](C#Cc2ccccc2Cl)C=C[C@@H]1OC(C)=O	.	.	-1.2%[14.2 µM]	.	.
CC1CCCCN1C(=O)c1cc(-c2ccc3c(c2)OCO3)on1 (stereo not drawn)	88.9*	9.1%	?	?	36.1*
O=C(c1ccc(Cl)cc1)C1CCCN(Cc2cccn2-c2ccccn2)C1 (stereo not drawn)	-2.8	-8.6%	3.98µM*	?	-2.7
OC1=C(O)c2nc3cc(C(F)(F)F)ccc3nc21	-0.7	28.2µM*	-3.1%[46.1 µM]	6.9%[46.1 µM]	-1.1
